Assay results reported in PubChem BioAssay (NCI).
Compounds without any hit were thinned out: in the full panel of roughly 83,000, 20% have a hit.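 A percent growth of 40 corresponds to 60% growth inhibition; 0 means no net growth; -100 means all cells died. Active threshold: below 10.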 Active and inactive are the calls of the source.

Columns and labels:
Experiment in all cases: NCI-60 one-dose screen, 48 h (100 = growth as untreated, 0 = no growth, -100 = all killed)
Conditions in all cases: 10 µM unless noted
NCI-H23 lung = system: NCI-H23 lung
NCI-H226 lung = system: NCI-H226 lung
NCI-H322M lung = system: NCI-H322M lung
HOP-62 NSCLC = system: HOP-62 NSCLC
HOP-92 NSCLC = system: HOP-92 NSCLC
NCI-H522 lung = system: NCI-H522 lung
A549/ATCC NSCLC = system: A549/ATCC NSCLC
786-0 renal = system: 786-0 renal
COLO 205 colon = system: COLO 205 colon

Measured: growth

CCC(CC(C)C)Nc1ccc(NC(CC)CC(C)C)cc1 (configuration not stated)
active: HOP-92 NSCLC -13.1%
inactive: NCI-H23 lung 77.7% | NCI-H226 lung 76.5% | NCI-H322M lung 107% | HOP-62 NSCLC 105% | NCI-H522 lung 14.6% | A549/ATCC NSCLC 89.2% | 786-0 renal 93.1% | COLO 205 colon 76.9%

CC(C)[C@@H]1NC(=O)[C@]2(C)CSC(=N2)c2ccnc(c2)CNC(=O)C[C@@H](/C=C/CCS)OC1=O
inactive: NCI-H23 lung 12.6% | NCI-H226 lung 11.8%
active: NCI-H322M lung 4.39% | HOP-62 NSCLC 6.46% | HOP-92 NSCLC -16.5% | NCI-H522 lung -18.4% | A549/ATCC NSCLC -1.52% | 786-0 renal 6.38% | COLO 205 colon -70.3%

CN1C(=O)C2(SCC(C(=O)NCC(=O)OC(C)(C)C)N2C(=O)C2CCCCC2)c2ccccc21 (configuration not stated)
inactive: NCI-H23 lung 94.4% | NCI-H226 lung 91.6% | NCI-H322M lung 95.3% | HOP-62 NSCLC 95% | HOP-92 NSCLC 85.8% | NCI-H522 lung 80.9% | A549/ATCC NSCLC 95.2% | 786-0 renal 94.7% | COLO 205 colon 99.9%

NC(=NCCCOc1ccc(F)cc1)Nc1ccc(Cl)c(Cl)c1
inactive: NCI-H23 lung 67.9% | NCI-H226 lung 76.2% | NCI-H322M lung 69.3% | HOP-62 NSCLC 78.7% | NCI-H522 lung 67.6% | A549/ATCC NSCLC 82.5% | 786-0 renal 67.6%
active: COLO 205 colon -57.7%

COc1ccc(C(=O)NC(=O)Nc2ccc3c(c2)NC(=O)/C3=C\c2[nH]c(C)c(C(=O)O)c2C)c(F)c1
inactive: NCI-H23 lung 48.9% | NCI-H226 lung 67.1% | NCI-H322M lung 45% | HOP-62 NSCLC 64.9% | HOP-92 NSCLC 63.9% | NCI-H522 lung 37.8% | A549/ATCC NSCLC 47.6% | 786-0 renal 35% | COLO 205 colon 88.6%

CCOc1ccc(NC(=O)Nc2cc(C(C)C)ccc2C)cc1
inactive: NCI-H23 lung 79.2% | NCI-H226 lung 92.8% | NCI-H322M lung 90.8% | HOP-62 NSCLC 95% | HOP-92 NSCLC 55.1% | NCI-H522 lung 46.4% | A549/ATCC NSCLC 36.6% | 786-0 renal 13% | COLO 205 colon 98.7%

NS(=O)(=O)c1ccc(Nc2nc(O)c(/C=C3\C=Nc4ccccc43)s2)cc1
inactive: NCI-H23 lung 92% | NCI-H226 lung 99.6% | NCI-H322M lung 90.7% | HOP-62 NSCLC 97.5% | HOP-92 NSCLC 114% | NCI-H522 lung 92% | A549/ATCC NSCLC 90.4% | 786-0 renal 106% | COLO 205 colon 122%
